USP17 block – blocks human USP17 ubiquitin-rhodamine cleavage; purified USP17, Ub-rhodamine cleavage fluorescence, 3 h; inhibition, % at 50 µM; 6.5% of 47,000 active; AID 1645855
USP30 inh – blocks human USP30 ubiquitin-rhodamine cleavage; inhibition, % at 25 µM; purified USP30, Ub-rhodamine cleavage fluorescence; AID 1645860; Q70CQ3; 5.3% of 47,000 active
OTUD3 block – inhibitors of human OTUD3 deubiquitinase; 0.7% of 47,000 active; inhibition, % at 25 µM; Q5T2D3; purified OTUD3, Ub-rhodamine fluorescence, 2 h
Target sequence (Q5T2D3 whole entry, looked up): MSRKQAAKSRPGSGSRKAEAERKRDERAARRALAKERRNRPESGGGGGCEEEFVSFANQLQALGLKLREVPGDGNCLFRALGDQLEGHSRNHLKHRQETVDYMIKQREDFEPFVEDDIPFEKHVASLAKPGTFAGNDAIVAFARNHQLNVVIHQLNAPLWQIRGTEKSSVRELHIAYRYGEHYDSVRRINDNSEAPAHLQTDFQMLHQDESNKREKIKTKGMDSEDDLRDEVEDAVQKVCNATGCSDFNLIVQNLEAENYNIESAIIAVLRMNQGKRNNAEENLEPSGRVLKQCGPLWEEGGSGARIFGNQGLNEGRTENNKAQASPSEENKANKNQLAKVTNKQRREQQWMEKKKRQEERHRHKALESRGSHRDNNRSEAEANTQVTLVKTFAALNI
USP28 inh – inhibitors of human USP28 deubiquitinase. Q96RU2. purified USP28, Ub-rhodamine cleavage fluorescence, 30 min. inhibition, % at 25 µM. 3% of 47,000 active
A number is an active result; – = inactive; · = not tested or not shown. Only some compounds are listed: those with a hit (about 12% of all), similar ones and a draw of the others. Cut-off read from the data, not from the text of the source: active = inhibition above about 30%; inactive = the rest.

SMILES	USP17 block	USP30 inh	OTUD3 block	USP28 inh
COC1CN(C(=O)C2CCCC2)CCC(=O)N(C)c2ccccc21 (stereo unspecified)	–	–	–	–
Cc1nc2sc3c(NCC(C)C)ncnc3c2c2c1COC(C)(C)C2	43	–	–	–
O=C(CCc1nnc2n(Cc3ccccc3)c(=O)c3ccccc3n12)N1CCCC1	–	–	–	–
COc1ccccc1C(=O)Nc1ccccc1-c1nc(-c2ccccn2)no1	32	·	–	·
COc1ccc(NC(=O)c2nnc(C(=O)NCc3ccccc3F)s2)cc1	–	–	–	–
O=C1CC(c2ccco2)Cc2nc(N3CCc4ccccc4C3)ncc21 (stereo unspecified)	44.3	·	–	·
CN1CCN(c2cc(-c3cccnc3)nc(-c3ccccc3)n2)CC1	–	–	–	–
O=S1(=O)NC(=NCCc2ccc(Cl)cc2Cl)c2ccccc21	58	–	–	–
Cc1cc(C)cc(-n2c(-c3ccccc3)cn3c4c(=O)n(C)c(=O)n(C)c4nc23)c1	–	–	–	–
CNc1cc(C(=O)N[C@H]2CC[C@]3(CCC(=O)N3)[C@@H](c3ccccc3)C2)ccn1	–	–	–	–
NCCn1nc(C2CCN(C(=O)Cc3ccc(F)cc3)C2)c2cccnc21 (stereo unspecified)	–	–	–	–
CCOC(=O)CSc1cc(CS(=O)c2ccc(Cl)cc2)nc(-c2ccccc2)n1 (stereo unspecified)	–	41	–	–
CC(=O)c1cccc(NC(=O)c2sc(-c3ccccc3)nc2C)c1	–	–	–	33.4
Cc1ccc(-c2noc(Cn3c(=O)[nH]c4cc5c(cc4c3=O)OCO5)n2)cc1	–	–	–	–
Cc1cc(C(=O)N2CCC(C)CC2)nc2cc(-c3ccccn3)nn12	–	–	–	–
Cc1ccccc1NC(=O)c1nc(-c2cn(Cc3ccc(F)cc3)nn2)no1	78.5	–	–	–
O=c1ccc(-c2noc(-c3ccc4cc[nH]c4c3)n2)c[nH]1	59	–	–	–
O=C(Nc1ccc(OC(F)(F)F)cc1)Nc1ccc(-n2ccc(C(F)(F)F)n2)cc1	–	–	–	–
Cc1ccc(C2CC(=O)c3cnc(NC(=O)c4ccc(Cl)cc4)nc3C2)cc1 (stereo unspecified)	–	42.9	–	–
Fc1ccccc1Cc1nc(-c2ccc3nncn3c2)no1	·	–	–	53
Cc1ccc(CNC(=O)C2CCN(c3nc4nc[nH]c(=O)c4s3)CC2)cc1	–	–	–	–
COc1ccc(CNC(=O)COc2ccccc2-c2nnc(-c3ccccc3)o2)cc1	–	–	–	–
CCOC(=O)Cc1cc(=O)n2[nH]c(C)c(-c3ccc(Cl)cc3)c2n1	–	–	–	–
CCc1cc(C(=O)c2ccc(OC)cc2)c(NC(=O)CCC(=O)O)s1	–	31	–	–
COc1ccc(CNC(=O)CN2CCSc3ccccc32)cc1	–	–	–	–
SMILES	USP17 block	USP30 inh	OTUD3 block	USP28 inh
CSc1ccc(CNC(=O)c2cc(CN3CCOCC3)on2)cc1	–	–	–	–
CCc1ccccc1NC(=O)COc1ccc(Nc2ccccc2)cc1	46	39	–	–
O=C(COC(=O)CCc1ccc(S(=O)(=O)N2CCOCC2)cc1)Nc1ccc2c(c1)OCO2	–	–	–	–
O=C1CC(c2ccc(F)cc2)Cc2nc(N3CCc4ccccc4C3)ncc21 (stereo unspecified)	–	–	–	–
O=C(Nc1ccc(S(=O)(=O)NC2=NCCCCC2)cc1)c1ccccc1	–	–	–	–
O=C(COC(=O)CCCc1c[nH]c2ccccc12)Nc1ccc2c(c1)OCO2	–	–	–	39.9
CCCC(=O)c1c[nH]c(C(=O)NCc2cccnc2)c1	–	·	–	·
O=C(O)c1ccccc1C(=O)N1CCN(c2ccc(C(F)(F)F)cn2)CC1	–	31.9	–	–
O=c1c2c(ccn1Cc1ccccc1F)ccn2Cc1cccnc1	–	·	–	·
O=C(NCc1ccncc1)C1CN(Cc2ccc[nH]2)CC12CCOCC2 (stereo unspecified)	–	·	–	·
Cc1cccc(C)c1NC(=O)c1cccc(COc2ccc3c(c2)CCC3)c1	–	–	–	31
COc1cc(-n2c(=O)c3ccccc3n(CC(=O)NCCc3ccccc3)c2=O)cc(OC)c1OC	–	35	–	–
CC(C)c1c(O)ccc2c1CCC1[C@@](C)(C=O)CCC[C@]21C (stereo partly specified)	35	–	–	–
COCC(=O)Nc1cc(F)c2nc(N3CCOCC3)ccc2c1	63.4	–	–	–
O=c1[nH]c(C2CCN(S(=O)(=O)c3ccc(S(=O)(=O)NC4CCCCC4)cc3)CC2)nc2c1nnn2Cc1c(Cl)cccc1Cl	–	50	–	49
Cc1cccc(-n2ncc3c(N(CCO)CCO)ncnc32)c1	–	33.6	–	–
COc1cc(C(C(=O)NC2CCCCC2)N(CCc2ccccc2C)C(=O)c2ccco2)cc(OC)c1OC (stereo unspecified)	–	–	–	–
Cc1noc(C2(NC(=O)Cc3ccccc3)CCCCC2)n1	–	–	–	–
COc1ccc(-c2c(C(=O)O)sc3c2NC(=O)CC3c2ccccc2)cc1 (stereo unspecified)	–	–	–	–
COc1cccc(-c2cc(C(=O)N3CC(c4nc5ccccc5[nH]4)C3)[nH]n2)c1	–	–	–	33
O=C(CSc1nnc(-c2ccccc2F)n1CCc1ccccc1)c1c[nH]c2ccccc12	–	–	–	–
Cc1ccc(S(=O)(=O)N[C@@H](Cc2ccccc2)C(=O)N2CCC(C(=O)N[C@@H](C)C(=O)O)CC2)cc1	–	–	–	–
O=C(NC1CCCCCC1)c1cc(C2CC2)[nH]n1	–	–	–	–
COc1ccccc1N1CCN(CC2C(=O)O[C@@H]3CC4=CCC[C@H](C)[C@@]4(C)[C@@H](O)[C@H]23)CC1 (stereo partly specified)	–	–	–	–
O=C(CCCc1nc(-c2ccccc2)no1)Nc1ccc2c(c1)OCCO2	–	–	–	–
SMILES	USP17 block	USP30 inh	OTUD3 block	USP28 inh
CCOc1ccc(C(=O)CCC(=O)Nc2cccc(S(=O)(=O)Nc3cccc(Cl)c3)c2)cc1	32	–	–	–
CCN(C(=O)Cc1ccccc1OC)c1nc2c(s1)CCc1occc1-2	37	–	–	–
Cc1nc2c(-c3ccncc3)nsc2c(=O)n1CC(=O)Nc1ccccc1F	45.6	–	–	–
O=c1[nH]c(C2CCN(S(=O)(=O)c3ccc(S(=O)(=O)NC4CC4)cc3)CC2)nc2c1nnn2Cc1c(Cl)cccc1Cl	–	–	–	–
CC(C)(C)c1ccc(C(=O)OCC(=O)Nc2ccc3c(c2)OCO3)cc1	–	–	–	–
Cc1sc2ncnc(OCC(=O)c3ccc(NC(=O)CC(C)C)cc3)c2c1C	–	–	–	–
COCC1OC(OC2OCC3OC4(OC3C2O)OC(C)C(O)(C(C)=O)C2OCOC24)C(OC)C(O)C1OC1OC(C)C(OC)C(OC2CC(C)(O)C(O)C(C)O2)C1O (stereo unspecified)	–	–	–	–
CC(C)Cc1nc2sc3c(NCc4ccccc4)ncnc3c2c2c1COC(C)(C)C2	–	64	–	–
CCOc1ccc(-c2csc3ncn(CC(=O)NCc4ccccc4)c(=O)c23)cc1	36.7	–	–	–
COc1ccc(OC)c(NC(=O)c2ccc(C)c(F)c2)c1	–	–	–	–
Cc1nnc(Nc2cccc(C3CCCN(CC(N)=O)C3)n2)s1 (stereo unspecified)	–	30	–	–

Screening results from PubChem BioAssay.
